Shown are actives, neighbours in structure and some others; about 7.5% of the full set was active somewhere.
ELG1 genotox – inducers of genotoxicity in HEK293T ELG1-luciferase cells. HEK293T ELG1-luciferase reporter, luminescence, 16 h. Potency, µM (highest dose often 46 µM), for inactives: top-dose activity change, positive = activation, actives largely listed as activators. 330,000 tested, 1.3% active. AID 504466; note: % of control where 0% means no effect; nearly all actives have a fitted effect of over 60% in size
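Screening used a luciferase reporter fused to human ELG1 in HEK293T cells. Luminescence was read on a CCD plate imager after 16 hr exposure and 30 min ONE-Glo incubation.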
KinaseGlo FLuc – counter-screen: inhibitors of Kinase-Glo firefly luciferase; Potency, µM (series often up to 38.3 µM), inactives show top-dose activity change, negative = inhibition, usual class: inhibitors; Kinase-Glo luciferase, ATP luminescence, 8 min; 200,000 tested, 0.28% active; note: % is set by controls: 0 for no effect and ±100 for the full control effect; nearly all actives have a fitted effect of over 60% in size
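Compounds were added to a substrate mix at pH 7.2 (50 mM imidazole, 10 uM ATP, within the enzyme's linear range), followed by Kinase-Glo detection reagent; luminescence was measured after 8 minutes at ambient temperature.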
SMN2 splice up – SMN2 splice variant enhancement; AID 1458; Potency, µM (titrated, usually from 46.1 µM), for inactives: at the highest dose activity change, positive = activation, hits mostly activators; 210,000 tested, 2.8% active; HEK293 SMN2-luciferase splicing reporter, luminescence, 30-36 h; note: % of control where 0% means no effect; nearly all actives have a fitted effect of over 55% in size
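HEK293 cells carry an SMN2 […]–luciferase reporter in which exon 7 inclusion puts luciferase in frame. Cells were plated 10-12 h before compound addition, then incubated 30-36 h at 37C. ONE-Glo luminescence was read; sodium butyrate at 4.5 mM final served as control.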
NPC1 prom act – activates the NPC1 promoter; Huh7 NPC1 promoter luciferase reporter, 24 h; 320,000 tested, 2.4% active; Potency, µM (doses to about 9.22 µM), for the others: at the highest dose activation, most hits filed as activators; note: % of control where 0% means no effect; nearly all actives have a fitted effect of over 60% in size
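Huh7 cells stably carrying NPC1 promoter–luciferase, plated in Opti-MEM with 10% FBS for 2 h, were exposed to compound in DMSO for 24 h at 37 °C; luciferase reagent was added for 10 min and luminescence read.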
FLuc modulator – firefly luciferase modulation, counter-screen for miR-21 project. AID 588342. Potency, µM (top dose mostly 57.5 µM), inactives show top-dose activity change, negative = inhibition, usual class: inhibitors. 360,000 tested, 6.9% active. purified FLuc, Km substrates, luminescence inhibition;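 note: plate controls were vehicle for no effect and reference inhibitor for full effect; nearly all actives have a fitted effect of over 55% in size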
Target sequence (P08659 whole entry, looked up): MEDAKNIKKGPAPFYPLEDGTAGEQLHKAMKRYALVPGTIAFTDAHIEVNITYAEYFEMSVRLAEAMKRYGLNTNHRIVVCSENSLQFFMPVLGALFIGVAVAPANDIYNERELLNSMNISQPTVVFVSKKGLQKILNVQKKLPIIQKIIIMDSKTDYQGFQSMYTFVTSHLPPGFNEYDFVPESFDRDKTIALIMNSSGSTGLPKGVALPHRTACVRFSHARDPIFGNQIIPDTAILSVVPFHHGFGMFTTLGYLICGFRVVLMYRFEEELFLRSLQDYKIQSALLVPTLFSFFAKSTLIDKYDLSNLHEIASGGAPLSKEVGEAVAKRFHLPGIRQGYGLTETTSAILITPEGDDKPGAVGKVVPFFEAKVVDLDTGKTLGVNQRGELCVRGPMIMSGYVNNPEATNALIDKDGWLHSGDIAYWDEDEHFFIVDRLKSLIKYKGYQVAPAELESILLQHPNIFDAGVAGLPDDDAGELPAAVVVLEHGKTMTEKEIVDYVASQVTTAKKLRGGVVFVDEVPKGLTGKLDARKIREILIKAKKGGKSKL
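Purified P. pyralis luciferase (10nM final) with 10uM D-luciferin and 10uM ATP (Km levels) in 50mM Tris acetate pH 7.5, 10mM Mg acetate, 0.01% Tween-20, 0.05% BSA; qHTS 6-point titration, ~60 µM downward; luminescence read.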
Rab9 promoter act – Rab9 promoter activation; Potency, µM (top dose mostly 9.22 µM), inactives show at the highest dose activation, negative = inhibition, hits mostly activators; Huh7 Rab9 promoter-luciferase reporter, luminescence, 24 h; AID 485297; 320,000 tested, 2.8% active; note: % of control where 0% means no effect; nearly all actives have a fitted effect of over 60% in size
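Stable Rab9-luc Huh7, 1500 cells/well, 2 h settle; cmpd in DMSO, 24 h, 37 °C/5% CO2; luciferase reagent 10 min RT; luminescence.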
* = called active by the depositor; ? = inconclusive; · = not tested or not shown; [ ] = another dose, or the depositor's remark. Calls come from the whole dose curve; as a rule, active = well fitted curve in the direction sought with a large enough effect; inconclusive = small, poorly fitted or top-dose-only effect, or another doubt; inactive = no such curve, though single readings can be large; an effect the other way counts as inactive or inconclusive. Potency is the fitted concentration of half-maximal effect.

SMILES	ELG1 genotox	KinaseGlo FLuc	SMN2 splice up	NPC1 prom act	FLuc modulator	Rab9 promoter act
COc1ccc(-c2nc(CCNC(=O)c3cccs3)cs2)cc1	?	-1%	-71%	1%	27µM*	-5%
Cc1cc(C)cc(NC(=O)C(=O)NCC(c2cccnc2)N2CCc3ccccc3C2)c1 (stereo unspecified)	·	·	·	·	-2%	·
CCOc1ccc(/C=N/NC(=O)c2ccccc2NC(=O)c2ccc(OC)cc2)cc1	14%	?	119%	?	0.38µM*	?
Cc1nc2cc(NC(=O)NCCCO)ccc2o1	3%	-3%	·	2%	-2%	-3%
NC(N)=NS(=O)(=O)c1ccc(N/C=C\C(=O)c2ccncc2)cc1	1%	-1%	·	0%	0%	-17%
CCn1ccc(C(=O)Nc2ccc(Cl)cn2)n1	?	-6%	?	3.2µM*	19µM*	4µM*
Cc1cccc(C(=O)O/N=C(\N)c2cccc([N+](=O)[O-])c2)c1	?	-5%	16%	?	1.3µM*	18%
O=C(NCCc1ccc(Cl)cc1)c1ccc2c(c1)OCCO2	2.3µM*	·	·	0.4µM*	1.2µM*	0.32µM*
COCCn1c(=O)c(CCc2ccccc2)nc2cnc(Oc3cccc(Cl)c3)nc21	·	-4%	-45%	·	·	·
O=C(CSc1nc(-c2ccccc2)[nH]c1-c1ccccc1)Nc1ccc2c(c1)OCO2	·	·	24%	·	-14%	·
O=C(O)CCc1nc(-c2cccs2)no1	-1%	-2%	-6%	-6%	2%	-1%
COc1cc(OC)c(NC(=O)Nc2cccc(OCc3cc(=O)n4ccccc4n3)c2)cc1Cl	·	·	·	·	-15%	·
Cc1ccc(C2CC(=O)N(Cc3ccccc3F)c3c2c(C)nn3-c2nc(C)cc(C)n2)cc1 (stereo unspecified)	·	·	·	·	-3%	·
CSc1nc2ccccc2n1CC(=O)Nc1ccccc1	7%	0%	-1%	-3%	1%	1%
Cc1cc(/C=N/NC(N)=O)c(C)n1-c1ccc(F)cc1	4%	-1%	-28%	0%	-10%	-1%
CC(=O)c1ccc(OC(=O)/C=C/c2ccccc2)cc1	2%	·	·	-3%	2.7µM*	-2%
CCN(CC)c1ccc(N=Nc2nn(C)c(C)c2[N+](=O)[O-])cc1	5.8µM*	-20%	14µM*	0.79µM*	1.7µM*	1.4µM*
COc1ccc(NC(=O)/C(C#N)=C\c2ccc(-c3cc(C(=O)O)ccc3C)o2)cc1	-3%	·	·	-3%	19µM*	-5%
COC(=O)c1ccc(OCCOc2ccccc2C)cc1	3%	·	·	2%	?	10%
O=C(CC(=O)NCCc1ccccc1)NCCc1ccccc1	1%	·	·	-3%	-2%	-3%
O=C(CSc1nncc2ccccc12)Nc1cccc(C(=O)O)c1	?	·	·	22%	11µM*	21%
CCOC(=O)Cc1csc(NC(=O)Cc2ccccc2)n1	1%	-2%	·	-3%	-1%	1%
CCC(=O)Nc1cccc(-c2cn3ccccc3n2)c1	12%	0%	?	?	11µM*	?
CC(=O)N[C@@H](C)C(=O)N1CCN(S(=O)(=O)c2ccc(Cl)cc2)CC1	-1%	1%	-2%	1%	0%	19%
O=C1N/C(=N/Nc2ccccc2)S/C1=C\c1ccccc1	10%	-11%	?	10%	13µM*	10%
SMILES	ELG1 genotox	KinaseGlo FLuc	SMN2 splice up	NPC1 prom act	FLuc modulator	Rab9 promoter act
O=C(NCc1ccccn1)Nc1cccc(NC(=O)NCc2ccccn2)c1	?	-2%	?	-4%	?	2%
COc1ccc(-c2csc(C)n2)cc1OC	14%	-6%	-13%	2%	?	8%
COc1ccc(-c2ccc(NC(=O)c3ccc(Br)o3)cc2)nn1	2.1µM*	·	·	2µM*	?	1.1µM*
C/C(=N/NC(=O)c1cccc(N2CCCC2=O)c1)c1ccc(Br)cc1	6%	·	·	1%	15µM*	-2%
CCc1ccccc1N(C)C(=O)c1nn(C)c2c1CSc1ccccc1-2	·	·	·	·	-3%	·
CCCC(=O)Nc1nnc(S(=O)(=O)N(C)c2ccccc2)s1	·	·	·	·	0.85µM*	·
COc1ccc(-c2nc(C)c(CCNC(=O)c3ccco3)s2)cc1	·	·	·	·	27µM*	·
Cc1ccc(CN2CCC(CNC(=O)c3cc4ccc5cccnc5c4[nH]3)CC2)cc1	·	·	·	·	-2%	·
Nc1nc(-c2ccccn2)nc(N)c1Cc1ccccc1F	-5%	-6%	28%	?	15µM*	?
COc1ccccc1N1CCN(S(=O)(=O)c2c(C)sc3ncn(CC(=O)N(C)c4ccc(C(C)C)cc4)c(=O)c23)CC1	·	·	-2%	·	0%	·
Cc1ccc(C2(C)NC(=O)N(CC(=O)Nc3ccc(-c4nc5ccc(C)cc5s4)cc3)C2=O)cc1 (stereo unspecified)	?	·	·	1.8µM*	2.4µM*	?
CC(C)(C)c1ccc(C(=O)Nc2ccc(NC(=O)C(=O)O)cc2)o1	-2%	-3%	6%	1%	9.5µM*	-3%
CC1CN(C(=O)c2ccc(COc3ccc(C(C)C)cc3)o2)CC(C)O1 (stereo unspecified)	?	2%	·	?	13µM*	?
O=S(=O)(NC1CCSc2ccccc21)c1ccc(Cl)nc1 (stereo unspecified)	-3%	·	·	2%	0%	0%
Cc1ccc(C=Nc2ccccc2C#N)s1	9%	-21%	3%	0%	1.3µM*	0%
O=C(Nc1cc(NC(=O)c2ccccc2Cl)ccc1Cl)c1ccccc1	·	·	24%	·	12µM*	·
Cc1ccc(NC(=O)c2cnccn2)nc1	0%	·	·	23%	9.5µM*	10%
Cc1noc(C)c1COC(=O)/C=C/c1ccccc1Cl	2%	2%	-6%	0%	?	0%
C=CCOc1c(Br)cc(/C=C2/NC(=S)N(C(C)=O)C2=O)cc1OC	23%	4%	9%	0%	1.5µM*	-3%

High-throughput results from PubChem.
